Assay results published in PubChem BioAssay.
The source made the active and inactive calls.

Columns and labels:
[1] = test system: Human papillomavirus type 1a protein E7 (residues 44-93); assay: HPV1a E7 fragment binders on microarrays, primary screen, biochemical, small-molecule microarray, residues 44-93, 635 nm fluorescence (AID 1108); details: small-molecule microarray binding, fluorescence 635 nm; higher = more signal;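 further: E7 fragment applied at 1 µg/mL in TBST for 1 h at 4 C; score combines spot fluorescence with its signal to noise ratio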
[2] = modulators of HCV replicon luciferase signal, primary screen, HCV replication inhibitor project, Huh7 cells, luciferase reporter (AID 1109); details: 48 h, higher = more signal;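 further: huh7 hepatoma cells harbouring a luciferase neomycin HCV replicon reporter; luciferase luminescence as measure of HCV replicon replication; test concentration not given here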
[3] = molecular target: Left-right determination factor 2 (Homo sapiens) (UniProt O00292); assay: LEFTY2 binders on small-molecule microarrays, primary screen, biochemical, small-molecule microarray, 635 nm fluorescence scan (AID 1110); details: LEFTY2 binding, higher = more signal
Chain of Left-right determination factor 2 (Homo sapiens) (O00292 whole entry, looked up): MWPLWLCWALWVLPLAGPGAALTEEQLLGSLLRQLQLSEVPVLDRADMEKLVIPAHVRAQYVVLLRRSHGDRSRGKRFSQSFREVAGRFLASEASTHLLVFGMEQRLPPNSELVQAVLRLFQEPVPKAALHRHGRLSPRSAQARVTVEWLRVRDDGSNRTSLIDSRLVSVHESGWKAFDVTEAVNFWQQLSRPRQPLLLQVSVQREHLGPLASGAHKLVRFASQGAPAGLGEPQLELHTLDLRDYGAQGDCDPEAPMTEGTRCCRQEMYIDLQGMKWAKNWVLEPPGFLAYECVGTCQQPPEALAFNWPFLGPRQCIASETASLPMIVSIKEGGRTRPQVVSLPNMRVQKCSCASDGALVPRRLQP

[4] = molecular target: Calmodulin-1 (Homo sapiens) (UniProt P0DP23); assay: CALM1 binders on microarrays, EGTA buffer, profiling panel, biochemical, small-molecule microarray, Cy5-labelled CALM1 (AID 1111); details: Cy5-CALM1 binding fluorescence, higher = more signal;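 further: labelled calmodulin applied in Tris saline Tween buffer holding calcium plus EGTA and DTT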
[5] = molecular target: Calmodulin-1 (Homo sapiens) (UniProt P0DP23); assay: calcium-bound CALM1 binders on microarrays, profiling panel, artefact control for SMM control-protein annotation, biochemical, small-molecule microarray, Cy5-labelled CALM1, plus calcium (AID 1112); details: Cy5-CALM1 binding fluorescence, higher = more signal;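 further: score merges spot fluorescence with signal to noise from triplicate slides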
[6] = small-molecule microarray binders of probe aWnt5a, primary screen, biochemical, biotinylated probe, 635/667 nm fluorescence (AID 1113); details: higher = more signal;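 further: score merges 667 nm fluorescence intensity with signal-to-noise per printed feature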
[7] = small-molecule microarray binders of probe aShh, primary screen, biochemical, biotinylated probe, 635/667 nm fluorescence (AID 1114); details: higher = more signal;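 further: probe is biotin-labelled aShh protein from a stem cell growth factor screen; measures binding of labelled protein to compounds printed on the slide; score merges feature fluorescence at 667 nm with signal-to-noise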
[8] = small-molecule microarray binders of probe aNog, primary screen, biochemical, biotinylated probe, 635/667 nm fluorescence (AID 1115); details: higher = more signal;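 further: probe is biotinylated aNog protein used at 0.15 µg/mL for 1 h at 4 C; z-score combines 667 nm fluorescence of each spot with its signal to noise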
[9] = molecular target: Torsin-1A-interacting protein 1 (Homo sapiens) (UniProt Q5JTV8); assay: LAP1 binders from COS7 cell lysate, primary screen, small-molecule microarray, 635/667 nm fluorescence (AID 1116); details: COS7-hLAP1 lysate binding, 635 nm fluorescence, higher = more signal
Chain of Torsin-1A-interacting protein 1 (Homo sapiens) (Q5JTV8 whole entry, looked up): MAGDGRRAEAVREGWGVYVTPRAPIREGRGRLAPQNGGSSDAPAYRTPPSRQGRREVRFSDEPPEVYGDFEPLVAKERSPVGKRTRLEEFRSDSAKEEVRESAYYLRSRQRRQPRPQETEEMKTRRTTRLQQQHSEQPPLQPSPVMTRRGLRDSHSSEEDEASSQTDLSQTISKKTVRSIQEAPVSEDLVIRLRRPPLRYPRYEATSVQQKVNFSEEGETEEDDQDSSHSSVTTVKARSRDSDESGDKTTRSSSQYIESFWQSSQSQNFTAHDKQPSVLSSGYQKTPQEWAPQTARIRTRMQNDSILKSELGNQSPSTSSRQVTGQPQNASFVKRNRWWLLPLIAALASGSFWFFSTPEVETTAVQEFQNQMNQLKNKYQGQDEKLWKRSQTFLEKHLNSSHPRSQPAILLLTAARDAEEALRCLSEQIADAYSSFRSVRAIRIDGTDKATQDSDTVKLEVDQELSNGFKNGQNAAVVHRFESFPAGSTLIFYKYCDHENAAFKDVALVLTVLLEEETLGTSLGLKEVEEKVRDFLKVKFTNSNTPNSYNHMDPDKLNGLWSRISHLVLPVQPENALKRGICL

[10] = molecular target: Alpha-bungarotoxin (Bungarus multicinctus) (UniProt P60615); assay: alpha-bungarotoxin binders on microarray, profiling panel, artefact control for SMM control protein annotation, biochemical, small-molecule microarray, Alexa647 label, 635/667 nm fluorescence (AID 1117); details: alpha-BTX-A647 binding fluorescence, higher = more signal
Chain of Alpha-bungarotoxin (Bungarus multicinctus) (P60615 whole entry, looked up): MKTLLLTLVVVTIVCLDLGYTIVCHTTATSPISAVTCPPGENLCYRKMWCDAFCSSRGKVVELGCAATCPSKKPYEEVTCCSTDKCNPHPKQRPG

Albumin (Bos taurus) = Albumin (Bos taurus) (UniProt P02769); assay: bovine serum albumin binders on microarray, profiling panel, artefact control for SMM control protein annotation, biochemical, small-molecule microarray, Alexa647 label, 635/667 nm fluorescence (AID 1118); details: BSA-A647 binding, fluorescence 635 nm, higher = more signal;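 further: score merges 667 nm emission intensity and signal-to-noise per printed compound spot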
Chain of Albumin (Bos taurus) (P02769 whole entry, looked up): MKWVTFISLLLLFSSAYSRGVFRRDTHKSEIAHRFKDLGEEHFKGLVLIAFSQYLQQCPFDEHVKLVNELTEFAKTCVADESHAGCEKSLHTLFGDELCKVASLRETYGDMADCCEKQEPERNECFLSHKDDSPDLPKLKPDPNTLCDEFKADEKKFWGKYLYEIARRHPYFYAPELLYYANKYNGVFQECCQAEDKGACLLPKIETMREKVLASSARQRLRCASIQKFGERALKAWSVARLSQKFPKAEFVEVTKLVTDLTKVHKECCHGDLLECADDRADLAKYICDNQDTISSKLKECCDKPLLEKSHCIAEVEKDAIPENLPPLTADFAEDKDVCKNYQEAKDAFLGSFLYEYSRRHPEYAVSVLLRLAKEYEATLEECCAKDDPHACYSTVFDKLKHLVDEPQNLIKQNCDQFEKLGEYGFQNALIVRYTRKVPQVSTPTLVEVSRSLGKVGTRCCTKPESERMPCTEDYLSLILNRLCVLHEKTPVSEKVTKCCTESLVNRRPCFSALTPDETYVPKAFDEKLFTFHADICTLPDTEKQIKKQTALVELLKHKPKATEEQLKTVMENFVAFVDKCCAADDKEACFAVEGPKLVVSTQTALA

[11] = small-molecule microarray binders of probe aXIP, primary screen, biochemical, NeuroSMM set, 635/667 nm fluorescence (AID 1119); details: higher = more signal, called active from +8 up or from −8 down;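 further: probe is the protein aXip251-270 applied at 1 µg/mL to compound-printed slides; binding of probe to printed compounds measured as 667 nm fluorescence plus signal to noise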
[12] = small-molecule binders of probe aNOTCH3, primary screen, biochemical, small-molecule microarray, 635/667 nm fluorescence (AID 1120); details: higher = more signal;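 further: probe is a biotin-tagged antibody raised against NOTCH3 rather than NOTCH3 protein; score merges spot fluorescence near 667 nm with spot signal to noise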
[13] = small-molecule binders of probe aNOTCH2, primary screen, biochemical, small-molecule microarray, 635/667 nm fluorescence (AID 1121); details: higher = more signal;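 further: score merges feature fluorescence read at 667 nm with its signal to noise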
[14] = molecular target: Carbonic anhydrase 2 (Homo sapiens) (UniProt P00918); assay: CAII small-molecule binders, profiling panel, biochemical, small-molecule microarray, Alexa647-labelled CAII (AID 1122); details: CAII-A647 binding fluorescence, higher = more signal
[15] = COS7 lysate on small-molecule microarray, probe aHis, 635 nm (AID 1123); details: COS7 cell lysate, fluorescence, higher = more signal;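 further: z-score combines 667nm fluorescence intensity with signal-to-noise per printed compound spot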
[16] = compound binding in COS7 lysate, probe aLAP1, primary screen, cell lysate, small-molecule microarray (AID 1124); details: probe aLAP1, fluorescence, higher = more signal;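 further: lysate comes from COS7 cells expressing LAP1 and is applied at 0.3 µg/mL; score merges spot fluorescence near 667 nm with signal-to-noise over triplicate slides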
Sam68 (KHDRBS1) = assay: Sam68 small-molecule binders, primary screen, biochemical, small-molecule microarray, 635 nm fluorescence (AID 1125); details: small-molecule microarray binding, higher = more signal;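 further: score merges 667 nm channel intensity with signal to noise over triplicate slides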
[17] = test system: Chordin-like protein 2 (CHRDL2); assay: CHRDL2 small-molecule binders, primary screen, biochemical, small-molecule microarray, 635 nm fluorescence (AID 1126); details: small-molecule microarray binding, fluorescence 635 nm; higher = more signal;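 further: printed compound slides probed with Chrdl2 protein at 4 µg/mL for 1 h at 4 C; score merges 667 nm emission intensity with signal to noise over three replicate slides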
[18] = molecular target: Concanavalin-A (Canavalia ensiformis) (UniProt P02866); assay: ConA small-molecule binders, primary screen, artefact control for SMM control protein annotation, biochemical, small-molecule microarray, Alexa647 label, 635 nm (AID 1127); details: ConA-A647 binding fluorescence, higher = more signal;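 further: z combines 667 nm emission intensity with signal-to-noise across three replicate slides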
Chain of Concanavalin-A (Canavalia ensiformis) (P02866 whole entry, looked up): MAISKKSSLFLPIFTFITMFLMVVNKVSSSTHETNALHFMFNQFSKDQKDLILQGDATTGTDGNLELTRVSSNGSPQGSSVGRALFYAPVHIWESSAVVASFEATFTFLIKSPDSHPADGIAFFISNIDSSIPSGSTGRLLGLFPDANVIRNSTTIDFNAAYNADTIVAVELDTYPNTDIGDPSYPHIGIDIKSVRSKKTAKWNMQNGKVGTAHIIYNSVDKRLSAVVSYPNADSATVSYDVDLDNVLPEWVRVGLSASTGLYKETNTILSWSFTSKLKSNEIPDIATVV

| SMILES | composite z-score [1] | z-score [2] | composite z-score [3] | composite z-score [4] | composite z-score [5] | composite z-score [6] | composite z-score [7] | composite z-score [8] | composite z-score [9] | composite z-score [10] | composite z-score (Albumin (Bos taurus)) | composite Z-score [11] | composite z-score [12] | composite z-score [13] | composite z-score [14] | composite z-score [15] | composite z-score [16] | composite z-score (Sam68 (KHDRBS1)) | composite z-score [17] | composite z-score [18] |
| --- | --- | --- | --- | --- | --- | --- | --- | --- | --- | --- | --- | --- | --- | --- | --- | --- | --- | --- | --- | --- |
| CCCNC(=O)[C@@]1(C)c2ccccc2C(=O)N(Cc2cc(F)cc(C(F)(F)F)c2)[C@H]1c1ccc(CO)cc1 | 0.843 | -0.372 | -0.742 | 0.685 | 0.499 | -0.0405 | 0.0469 | 1.03 | 0.296 | -0.0457 | 0.695 | 0.373 (inactive) | -0.201 | -0.0569 | 0.587 | 2.24 | -0.337 | -0.0127 | -1.76 | -0.365 |
| CCCC[C@H]1OB(O)C[C@H]2C1=C(C)Cn1c(=O)n(-c3ccccc3)c(=O)n12 | 0.422 | -0.759 | 0.648 | -0.305 | -0.406 | -0.215 | -0.0035 | -0.426 | 0.363 | -0.149 | 0.242 | -0.426 (inactive) | -0.236 | -0.177 | -0.159 | 0.549 | 0.144 | 0.401 | 0.77 | 0.0577 |
| COc1ccc(C#Cc2ccc3c(c2)[C@]2(C(=O)N3)[C@H](C(=O)N3CCc4cc(OC)c(OC)cc4C3)[C@H]3C(=O)O[C@H](c4ccccc4)[C@H](c4ccccc4)N3[C@@H]2c2ccc(OCCO)cc2)cc1 | 1.39 | -0.864 | 0.483 | 0.861 | -0.0312 | 0.027 | 0.0469 | -0.551 | 0.692 | 0.992 | -0.0155 | 0.289 (inactive) | 0.0762 | -0.0859 | 0.136 | 1.19 | 0.351 | 1.24 | 0.523 | 1.07 |
| CCCC[C@H]1OB(O)C[C@H]2C1=C(COc1ccccc1)C[C@H]1C(=O)N(Cc3ccccc3)C(=O)[C@H]12 | 1.38 | -1.72 | 0.377 | 0.324 | -0.774 | -0.176 | -0.0709 | -0.273 | -0.0868 | 1.04 | 0.117 | 0.142 (inactive) | 0.0203 | -0.108 | 0.602 | 0.383 | 0.154 | 0.868 | 0.0092 | 1.12 |
| C[N+](C)(C)CCCCNC(=O)[C@H]1C[C@H]2C(=O)N3CCC[C@H]3C(=O)N2[C@H]1c1ccc(O)cc1 | 0.257 | -1.25 | 1.28 | -0.546 | -0.368 | -0.0236 | -0.0146 | -0.0662 | 2.01 | 1.57 | -0.926 | -0.388 (inactive) | 0.0793 | -0.0449 | 0.627 | 2.08 | 0.625 | 0.895 | 1.21 | 1.09 |
| CC(C)C(=C=CC[C@H](O)c1ccccc1OCCO)CCO | 1.31 | -1.32 | -0.378 | -0.274 | 0.0647 | -0.0643 | 0.0639 | -0.0546 | 1.02 | 1.92 | -0.415 | -0.172 (inactive) | -0.0947 | -0.045 | 0.707 | 0.989 | 0.342 | 0.829 | -0.332 | -0.284 |
| CC(=O)N1Cc2ccccc2C[C@@]2(N=C(c3ccc(OCCCO)cc3)O[C@H]2c2ccccc2)C1=O | 0.671 | -2.83 | 0.587 | 1.26 | 0.465 | -0.0051 | 0.0895 | 0.909 | 2.05 | 2.37 | -0.0471 | 0.0748 (inactive) | 0.22 | 0.139 | 0.709 | 3.18 | 1.24 | 1.3 | 0.611 | 1.17 |
| CCCNC(=O)[C@@]1(C)c2ccccc2C(=O)N(C(C)C)[C@H]1c1ccc(CO)cc1 | -0.0794 | -1.99 | -1.28 | -0.58 | -0.145 | -0.212 | -0.262 | -0.0172 | -0.109 | -0.731 | -0.598 | -0.305 (inactive) | -0.136 | -0.102 | 0.673 | 1.63 | 0.65 | -0.347 | -0.95 | -1.15 |
| C=CCC(OC(C)=O)[C@@H]1[C@@H](N(Cc2ccc(-c3ccccc3)cc2)C(=O)c2ccc(C)cc2)c2cc(OCCCO)ccc2N1C(=O)c1ccc2ccccc2n1 (stereo not given in full) | -0.6 | -0.41 | 0.755 | -0.248 | 0.24 | -0.14 | -0.181 | 0.496 | 0.234 | -0.0983 | -0.361 | -0.181 (inactive) | 0.246 | -0.0134 | 0.0144 | 0.249 | -0.446 | -0.44 | 0.0539 | -1.78 |
| CC(C)(C)OC(=O)CC[C@@]1(C(=O)N2CCOCC2)N=C(c2ccc(OCCCO)cc2)O[C@@H]1c1ccccc1N=[N+]=[N-] | 1.48 | 0.623 | 0.395 | 1.56 | 0.642 | 0.115 | 0.558 | 0.45 | 1.6 | 2.41 | 0.899 | 0.817 (inactive) | 0.336 | -0.0463 | 0.74 | 3.35 | 1.51 | 1.3 | -0.16 | 1.14 |
| O=C1O[C@H](c2ccccc2)[C@H](c2ccccc2)N2[C@H]1[C@@H](C(=O)Nc1nc3ccccc3s1)[C@]1(C(=O)Nc3ccc(C#CC4=CCCCC4)cc31)[C@H]2c1ccc(OCCO)cc1 | 0.945 | -1.91 | 0.56 | 1.36 | 0.536 | -0.176 | -0.188 | 1.37 | -0.513 | 2.12 | 0.897 | -0.495 (inactive) | 0.225 | -0.0144 | 0.761 | 2.68 | 0.596 | 1.3 | 0.448 | 1.12 |
